Read-out in test [1]: Interleukin-8 (IL8), CXCL8 (gene 3576)
In words: BSK_CASM3C_IL8: BioMAP Diversity Plus: CASM3C Assay for Interleukin-8 (IL8) Biomarker Activity (AID 2283042).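 Also: IL-8 protein level quantified by ELISA.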 The settings on record: primary human coronary artery smooth muscle cells; actives raise or lower the signal.

Read-out in test [2]: Human Leukocyte Antigen - DR isotype (HLADR), HLA-DRA (gene 3122)
In words: BSK_CASM3C_HLADR: BioMAP Diversity Plus: CASM3C Assay for Human Leukocyte Antigen - DR isotype (HLADR) Biomarker Activity (AID 2283043).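 Also: cell-surface HLA-DR protein level quantified by ELISA.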 The settings on record: primary human coronary artery smooth muscle cells; actives raise or lower the signal.

Read-out in test [3]: Macrophage colony-stimulating factor (MCSF), CSF1 (gene 1435)
In words: BSK_CASM3C_MCSF: BioMAP Diversity Plus: CASM3C Assay for Macrophage colony-stimulating factor (MCSF) Biomarker Activity (AID 2283044).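 Also: M-CSF protein amount quantified by ELISA after 24 h exposure.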 The conditions noted are these: primary human coronary artery smooth muscle cells; actives raise or lower the signal.

Read-out in test [4]: Low-density lipoprotein receptor (LDLR), LDLR (gene 3949)
In words: BSK_CASM3C_LDLR: BioMAP Diversity Plus: CASM3C Assay for Low-density lipoprotein receptor (LDLR) Biomarker Activity (AID 2283045).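 Also: LDLR protein level on the cell surface quantified by ELISA.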 The settings on record: primary human coronary artery smooth muscle cells; actives raise or lower the signal.

Read-out in test [5]: Monocyte Chemoattractant Protein-1 (MCP1), CCL2 (gene 6347)
In words: BSK_CASM3C_MCP1: BioMAP Diversity Plus: CASM3C Assay for Monocyte Chemoattractant Protein-1 (MCP1) Biomarker Activity (AID 2283046).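 Also: MCP-1 level quantified by ELISA 24 h after dosing.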 The settings on record: primary human coronary artery smooth muscle cells; actives raise or lower the signal.

The nature of test [6]: BSK_CASM3C_Proliferation: Cell Proliferation Assessment in the BioMAP Diversity Plus: CASM3C Assay (AID 2283047).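 Also: sulforhodamine B total protein stain as relative cell number at 560 nm; sub-confluent cells exposed 48 h before staining; fitted both ways against DMSO so gain or loss of cell number.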 The conditions noted are these: primary human coronary artery smooth muscle cells.
Read-out in test [7]: Monokine induced gamma interferon (MIG), CXCL9 (gene 4283)
Briefly: BSK_CASM3C_MIG: BioMAP Diversity Plus: CASM3C Assay for Monokine induced gamma interferon (MIG) Biomarker Activity (AID 2283048).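 Also: MIG protein level measured by ELISA.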 The settings on record: primary human coronary artery smooth muscle cells; actives raise or lower the signal.

Read-out in test [8]: serum amyloid A (SAA), SAA1 (gene 6288)
Briefly: BSK_CASM3C_SAA: BioMAP Diversity Plus: CASM3C Assay for serum amyloid A (SAA) Biomarker Activity (AID 2283049).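 Also: SAA protein level quantified by ELISA.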 The settings on record: primary human coronary artery smooth muscle cells; actives raise or lower the signal.

The nature of test [9]: BSK_CASM3C_SRB: Viability Assessment in the BioMAP Diversity Plus: CASM3C Assay (AID 2283050).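 Also: cells exposed to compound for 24 h.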 The conditions noted are these: primary human coronary artery smooth muscle cells.
Read-out in test [10]: Thrombomodulin, THBD (gene 7056)
Briefly: BSK_CASM3C_Thrombomodulin: BioMAP Diversity Plus: CASM3C Assay for Thrombomodulin Biomarker Activity (AID 2283051).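 Also: thrombomodulin protein level measured by ELISA 24 h after dosing.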 The settings on record: primary human coronary artery smooth muscle cells; actives raise or lower the signal.

Read-out in test [11]: Tissue Factor, F3 (gene 2152)
In words: BSK_CASM3C_TissueFactor: BioMAP Diversity Plus: CASM3C Assay for Tissue Factor Biomarker Activity (AID 2283052).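 Also: cell surface tissue factor protein level read by ELISA.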 The settings on record: primary human coronary artery smooth muscle cells; actives raise or lower the signal.

Read-out in test [12]: Interferon-gamma inducible Protein 10 (IP10), CXCL10 (gene 3627)
In words: BSK_hDFCGF_IP10: BioMAP Diversity Plus: hDFCGF Assay for Interferon-gamma inducible Protein 10 (IP10) Biomarker Activity (AID 2283053). The settings on record: primary human foreskin fibroblasts; actives raise or lower the signal. In short, it runs like this: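 Primary human foreskin fibroblasts exposed to chemicals for 24 h. IP-10 measured by ELISA; changes fitted bidirectionally against DMSO baseline.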

Read-out in test [13]: Urokinase-type plasminogen activator receptor (uPAR), PLAUR (gene 5329)
Briefly: BSK_CASM3C_uPAR: BioMAP Diversity Plus: CASM3C Assay for Urokinase-type plasminogen activator receptor (uPAR) Biomarker Activity (AID 2283054).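 Also: cell-surface uPAR protein level quantified by ELISA.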 The settings on record: primary human coronary artery smooth muscle cells; actives raise or lower the signal.

Read-out in test [14]: Vascular cell adhesion molecule 1 (VCAM1), VCAM1 (gene 7412)
In words: BSK_CASM3C_VCAM1: BioMAP Diversity Plus: CASM3C Assay for Vascular cell adhesion molecule 1 (VCAM1) Biomarker Activity (AID 2283055).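 Also: VCAM-1 protein level quantified by ELISA on the cells.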 The conditions noted are these: primary human coronary artery smooth muscle cells; actives raise or lower the signal.

Read-out in test [15]: Collagen III, COL3A1 (gene 1281)
Briefly: BSK_hDFCGF_CollagenIII: BioMAP Diversity Plus: hDFCGF Assay for Collagen III Biomarker Activity (AID 2283056). The conditions noted are these: primary human foreskin fibroblasts; actives raise or lower the signal. In short, it runs like this:
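Response relative to DMSO, fitted in both directions, reflects ELISA-measured collagen III in human primary skin fibroblasts 24 h after compound addition.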

Read-out in test [16]: Epidermal growth factor receptor (EGFR), EGFR (gene 1956)
In words: BSK_hDFCGF_EGFR: BioMAP Diversity Plus: hDFCGF Assay for Epidermal growth factor receptor (EGFR) Biomarker Activity (AID 2283057). The settings on record: primary human foreskin fibroblasts; actives raise or lower the signal. In short, it runs like this:
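Primary human foreskin fibroblasts (hDFCGF system), sampled 24 h after dosing; EGFR quantified by ELISA. Bidirectional fit relative to DMSO baseline; SRB total-protein staining in parallel cultures for cytotoxicity.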

Read-out in test [17]: Interleukin-8 (IL8), CXCL8 (gene 3576)
Briefly: BSK_hDFCGF_IL8: BioMAP Diversity Plus: hDFCGF Assay for Interleukin-8 (IL8) Biomarker Activity (AID 2283058). The conditions noted are these: primary human foreskin fibroblasts; actives raise or lower the signal. Summed up:
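Fibroblast monolayers (human foreskin, hDFCGF) received test chemical for 24 h before ELISA detection of IL-8; either increases or decreases relative to DMSO count as activity.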

Test [18] in a line: BSK_hDFCGF_Proliferation: Cell Proliferation Assessment in the BioMAP Diversity Plus: hDFCGF Assay (AID 2283059).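 Also: curves fitted for both rise and fall of signal versus DMSO baseline.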 The settings on record: primary human foreskin fibroblasts. Summed up: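 This proliferation readout used SRB total-protein staining of human foreskin fibroblasts […], normalized to DMSO with bidirectional curve fitting.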
Read-out in test [19]: Macrophage colony-stimulating factor (MCSF), CSF1 (gene 1435)
Briefly: BSK_hDFCGF_MCSF: BioMAP Diversity Plus: hDFCGF Assay for Macrophage colony-stimulating factor (MCSF) Biomarker Activity (AID 2283060). The conditions noted are these: primary human foreskin fibroblasts; actives raise or lower the signal. In short, it runs like this: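 fibroblasts (human foreskin, primary), 24 h post-dose; M-CSF by ELISA; bidirectional fit, DMSO = baseline.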

Test [20] is described as follows: BSK_hDFCGF_SRB: Viability Assessment in the BioMAP Diversity Plus: hDFCGF Assay (AID 2283061).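 Also: cells exposed to compound for 24 h before the read.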 The conditions noted are these: primary human foreskin fibroblasts. In short, it runs like this: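 SRB-based viability read on primary human skin fibroblasts at 24 h: TCA fixation, 0.1% dye, 560 nm. Gain or loss of signal is fitted against the DMSO negative control.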

Structures are written as SMILES. Activity calls are given as the source filed them. The calls were made as follows: active = hit-call score of the fitted dose curve at least 0.9, where 1 is the maximum; inactive = score below 0.9.

On to `O=C(Oc1ccccc1)c1cccc(C(=O)Oc2ccccc2)c1`, for which the result in [1], in [2], in test [3], in test [4], in test [5] and in [6] was inactive. The outcome in test [7], in [8], in test [9], in test [10], in test [11] and in test [12] was inactive. Also, the outcome in [13], in test [14], in [15], in test [16], in [17] and in test [18] was inactive. In addition, the outcome in [19] and in test [20] was inactive.
Turning to `CS(=O)(=O)c1ccc([C@@H](C[C@H]2CCC(=O)C2)C(=O)Nc2cnccn2)cc1Cl`, the outcome in test [1], in test [2], in test [3], in test [4], in test [5] and in test [6] was inactive. In addition, the result in test [7], in [8], in [9], in [10], in test [11] and in [12] was inactive. The outcome in [13], in test [14], in [15], in [16], in test [17] and in [18] was inactive. Moreover, the outcome in test [19] and in [20] was inactive.
Consider `Cc1ccc(C(C)(C)C)c(O)c1`, for which the outcome in test [1], in test [2], in test [3], in test [4], in [5] and in [6] was inactive. Moreover, the outcome in test [7], in test [8], in test [9], in test [10], in [11] and in [12] was inactive. For the same compound, the result in test [13], in test [14], in test [15], in [16], in [17] and in [18] was inactive. For the same compound, the result in test [19] and in test [20] was inactive.
The AC50 is the midpoint of the concentration-response curve, whichever way the signal moves. Regarding `Cc1ccc(-c2cc(C(F)(F)F)nn2-c2ccc(S(N)(=O)=O)cc2)cc1`, the AC50 in [1] is 32.7 µM (active); in [2] it was 32.4 µM (active); in [4], 22.5 µM (active); in test [5], 31.5 µM (active); in [6] it was 30.8 µM (active); in [7], 31 µM (active). The AC50 was 31.2 µM (active) in test [8]; 33.9 µM (active) in test [9]; 4.85 µM (active) in test [10]; 36.7 µM (active) in test [11]; 30.4 µM (active) in [13]; 29.9 µM (active) in test [14]. Besides, the result in [12], in test [15], in test [16], in test [17], in test [18] and in [19] was inactive. In addition, the result in test [20] was inactive.
`COc1ccc(OC(F)(F)F)cc1CN[C@H]1CCCN[C@H]1c1ccccc1`: the outcome in test [1], in test [3], in test [5], in test [7], in test [8] and in test [10] was inactive. In addition, the outcome in test [11], in test [12], in test [13], in [14], in test [15] and in test [16] was inactive. Also, the outcome in test [17], in test [19] and in test [20] was inactive. Moreover, the AC50 in [2] was 14.7 µM (active); in test [4] it was 6.31 µM (active); in [6], 29.6 µM (active); in test [9] it was 15 µM (active).
For `Cc1cc(Cc2ccc(N)c(C)c2)ccc1N`, the outcome in test [1], in test [2], in test [3], in test [4], in [5] and in test [6] was inactive. Further, the result in [7], in test [9], in test [10], in test [11], in test [12] and in test [13] was inactive. In addition, the result in [14], in test [15], in [16], in test [17], in test [19] and in test [20] was inactive. The AC50 in [18] is 3.12 µM (active).
As for `NC=O`, the outcome in test [1], in test [2], in test [3], in test [4], in test [5] and in [6] was inactive. In addition, the result in test [7], in test [8], in test [9], in test [10], in [11] and in [12] was inactive. Also, the result in test [13], in test [14], in [15], in test [16], in test [17] and in test [19] was inactive. Besides, in [20], the outcome was inactive. Further, in [18], the AC50 was 19.2 µM (active).
On to `O=C1O[C@H]([C@H](O)CO)C(O)=C1O`, for which the result in test [1], in test [2], in test [3], in test [4], in test [5] and in [6] was inactive. Also, the result in [7], in test [8], in test [9], in test [10], in [11] and in test [12] was inactive. In addition, the outcome in test [13], in [14], in test [15], in [16], in [17] and in test [18] was inactive. For the same compound, the outcome in test [19] and in test [20] was inactive.
Turning to `CCCCc1nc2cccnc2n1Cc1ccc(-c2ccccc2-c2nnn[nH]2)cc1`, the outcome in test [1], in test [2], in test [3], in test [4], in test [5] and in test [6] was inactive. The result in test [7], in [8], in [9], in test [10], in [11] and in test [13] was inactive. Also, the result in test [14], in [15], in test [16], in test [17], in [19] and in [20] was inactive. Besides, the figures for the AC50 in [12] and in [18] were 32 µM (active) and 18.7 µM (active), respectively.

Values taken from PubChem BioAssay (EPA / NIEHS).
